Screens as filed in PubChem.
Compounds with a hit are over-represented: about 3.4% of the library has one in this group of screens.
GPR151 activ: activators of human GPR151, primary screen, cell-based, PathHunter beta-arrestin, luminescence. G-protein coupled receptor 151 (Homo sapiens), Q8TDV0. PathHunter beta-arrestin GPR151 cells. activation, % at 11.2 µM. 650,000 compounds, 1% hits. AID 1508602, 2020; in the data active = activation above about 4.9%;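 also: 0% = median of compound wells and 100% = cells with positive control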
Target sequence (Q8TDV0 whole entry, looked up): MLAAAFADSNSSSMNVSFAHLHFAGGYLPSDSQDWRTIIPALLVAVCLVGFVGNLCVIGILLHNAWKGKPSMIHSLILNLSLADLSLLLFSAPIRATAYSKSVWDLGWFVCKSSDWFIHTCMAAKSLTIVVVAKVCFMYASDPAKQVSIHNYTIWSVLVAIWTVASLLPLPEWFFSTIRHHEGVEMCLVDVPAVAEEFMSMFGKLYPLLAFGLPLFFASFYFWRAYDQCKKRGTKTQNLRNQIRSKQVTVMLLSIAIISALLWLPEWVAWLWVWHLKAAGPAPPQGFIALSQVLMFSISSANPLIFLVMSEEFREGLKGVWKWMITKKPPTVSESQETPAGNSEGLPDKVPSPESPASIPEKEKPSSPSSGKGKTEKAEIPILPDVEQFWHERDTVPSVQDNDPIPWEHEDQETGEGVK
TEAD-YAP block: TEAD-YAP interaction inhibition, primary screen, TEAD-YAP interaction inhibitor project, luminescence, HEK-TIYL cells | TEAD-Gal4/YAP UAS-luciferase luminescence | inhibition, % at 9.12 µM | 640,000 compounds, 1.4% hits | AID 1259422, 2018; in the data active = inhibition above about 32%;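 also: 0% = median of test compound wells and 100% = reference inhibitor wells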
FBW7 activator: FBW7 E3 ligase activators, primary screen, biochemical, AlphaScreen, human; F-box/WD repeat-containing protein 7 (Homo sapiens), Q969H0; AlphaScreen FBW7–phospho-cyclin E peptide binding, activator screen; normalized activity (activation), % at 26.1 µM; 650,000 compounds, 0.13% hits; in the data active = normalized activity above about 1.9%;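 also: purified mutant Fbw7 with reduced substrate affinity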
MITF inh: MITF inhibitors, primary screen, biochemical, AlphaScreen, human. AID 1259374, 2018. AlphaScreen MITF homodimerization, bead proximity signal. inhibition, % at 2.6 µM. 650,000 compounds, 0.91% hits; in the data active = inhibition above about 50%;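 also: 0% = vehicle wells with protein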
GPR151 conf act: GPR151 activators, triplicate retest, confirmation, cell-based, PathHunter beta-arrestin, luminescence | 6,700 tested, under 10 active | AID 1508609, 2020 | GPR151 PathHunter beta-arrestin cells, 90 min; % of EA-reagent control over plate median | shares compounds with GPR151 activ | activation, % at 11.2 µM;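 active = mean percent activation across replicates above the confirmation screen cutoff of 4.91%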
GPR119 counter: GPR119 activators in beta-arrestin cells, counter-screen for GPR151 activator project, cell-based, PathHunter beta-arrestin, luminescence, triplicate; AID 1508611, 2020; activation, % at 11.2 µM; 90 min; 0 = compound-well median, 100 = enzyme-acceptor control; shares compounds with GPR151 activ; 6,700 compounds, 0.3% hits;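 active = mean percent activation in the counterscreen above 29.09%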;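 also: counterscreen on off-target GPR119 to flag nonselective hits from the GPR151 activator screen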
* marks the source's active call; other numbers are inactive results; nt = no result given.

SMILES	GPR151 activ	TEAD-YAP block	FBW7 activator	MITF inh	GPR151 conf act	GPR119 counter
COc1ccc(C(=O)Nc2cccc(C(=O)N3CCCC3)c2)cc1	39*	-2	0	10	2	7
O=C1N/C(=C\c2ccccc2OCc2ccc(F)cc2)C(=O)N1Cc1ccc(Cl)cc1	-1	1	0	1	nt	nt
COc1ccc(S(=O)(=O)Nc2ccc3c(c2)OCCO3)cc1Br	0	0	0	-3	nt	nt
O=C(Cc1cccs1)NCC1(c2ccc(F)cc2)CC1	12*	1	0	-1	1	-5
O=C1C2C3C=CC(C3)C2C(=O)N1Nc1c(Cl)cc(Cl)cc1Cl (stereo unspecified)	6.6*	2	0	1	2	5
COc1ccc(COCC(O)CNCCOCCO)cc1OC (stereo unspecified)	0	-4	0	5	nt	nt
Cc1c(C(=O)N2CCCCCC2)sc2ncn(Cc3ccccc3Cl)c(=O)c12	8.5*	1	0	-4	0	6
COCCNC(=O)C1CCCN(S(=O)(=O)c2c(C)noc2/C=C/c2cccs2)C1 (stereo unspecified)	5.3*	0	0	-8	1	4
Cc1ccc(-c2nc(CSCC(=O)N3CCOCC3)c(C)o2)cc1	5.0*	-11	0	-18	1	-6
CC(C)CCn1c(=O)c2sccc2n2c(CCCC(=O)O)nnc12	5.2*	1	0	14	0	-2
O=C(c1cnc(N2CCN(c3ccccn3)CC2)c2ccccc12)N1CCN(c2ccccc2F)CC1	0	9	0	5	nt	nt
OC1(c2cccc(F)c2)CCN(Cc2ccncc2)CC1	6.1*	-15	1	20	1	17
COc1cc2c(cc1OC)C(COc1ccc(F)cc1)N(C(=O)/C=C/c1cc(OC)c(OC)c(OC)c1)CC2 (stereo unspecified)	6.3*	7	0	5	1	10
CN(C)CC(C)(C)CNCC(=O)Nc1cc(C(F)(F)F)cc(C(F)(F)F)c1	6.0*	5	0	40	0	0
Cc1cccc(C(=O)N2CCN(c3ccc([N+](=O)[O-])c(NC4CC4)c3)CC2)c1	1	18	0	21	nt	nt
CCOC(=O)c1c(CN2CCOCC2)n(C)c2cc(Br)c(OC)cc12	1	11	0	-4	nt	nt
Cc1cc(N2CCOCC2)nc(N2CCN(C(=O)Cc3cccs3)CC2)n1	11*	11	0	3	-1	-3
CN(Cc1ccccc1)C(=O)c1nc2ccccn2c1CNCc1n[nH]c2c1CCC2	0	2	0	-2	nt	nt
COc1ccc(NC(=O)CCCN2C(=O)CCC2=O)c(OC)c1	10*	3	0	16	-1	1
Cc1ccc(NC2=C([N+](=O)[O-])CS(=O)(=O)C2)cc1	6.5*	-4	0	-2	0	10
CCNc1nc(Oc2ccc(=O)[nH]n2)nc(SC)n1	1	2	0	8	nt	nt
C[n+]1ccccc1/C=C/c1ccccc1	0	0	0	9	nt	nt
N#CCSc1nnc2sc3ccccc3n12	5.2*	-9	0	-5	0	-2
Cc1cc(C)c(/C=C2\SC(N)=NC2=O)c(C)c1	7.8*	-3	0	-4	0	-1
CC(C)NC(=O)CNCc1ccc2c(c1)OCO2	1	-4	0	34	nt	nt
SMILES	GPR151 activ	TEAD-YAP block	FBW7 activator	MITF inh	GPR151 conf act	GPR119 counter
CCOc1ccc2nc(SCC(=O)N3c4ccccc4CCc4ccccc43)sc2c1	-1	-4	0	31	nt	nt
CCCCCn1c(SCc2ccccn2)nc2cc(C(=O)N3CCN(c4ccccc4)CC3)ccc2c1=O	5.1*	-13	0	-2	-1	-21
NC(=O)CC1C(=O)N(c2ccc(Cl)cc2)C(=S)N1Cc1cccnc1 (stereo unspecified)	5.4*	7	0	7	0	3
CC(C)C(NC(=O)C1CCCCC1)C(=O)Nc1ccncc1 (stereo unspecified)	5.6*	6	0	-2	0	9
CCOC(=O)CCC(=O)Nc1cccc(Cl)c1Cl	6.9*	4	0	5	0	-4
NS(=O)(=O)c1ccc(NC(=O)c2cc(-c3ccncc3)nc3ccccc23)cc1	1	10	0	19	nt	nt
CCOC(=O)C1=C(C)NC2=C(C(=O)C(C(=O)OC)C(C)C2)C1c1cc(OC)c(O)c([N+](=O)[O-])c1 (stereo unspecified)	1	7	0	2	nt	nt
Cc1ccc(SC2CC(=O)N(c3ccccc3)C2=O)cc1 (stereo unspecified)	5.0*	1	0	5	-1	-12
Cc1cccc(Cn2c(CN3CC(C)OC(C)C3)nc3c2c(=O)n(C)c(=O)n3C)c1 (stereo unspecified)	0	2	0	3	nt	nt
CN(C(=O)c1cccc(S(=O)(=O)N(C)C)c1)c1ccccc1	0	1	0	4	nt	nt
CCN(CC)c1cc(-c2ccccc2F)nc(-c2ccncc2)n1	1	-10	0	5	nt	nt
CCOc1ccc(-n2c(SCC(=O)Nc3ccc(CC)cc3)nc3n[nH]c(C)c3c2=N)cc1	5.3*	13	0	4	2	9
COc1ccc(/C=N/NC(=O)c2ccccc2O)cc1O	2	-20	0	-7	nt	nt
Cc1ccc2c(c1)N(CC(=O)Nc1ccc(Cl)cc1)C(=O)C(C)O2 (stereo unspecified)	22*	8	0	-8	1	6
C/C(O)=C(\C(=O)Nc1ccccc1)C1(C(C#N)C(N)=O)CCCC1 (stereo unspecified)	0	-5	0	-13	nt	nt
Cc1ccc(CC2(CCC(=O)N3CCCC(OCc4ccccc4)C3)CCC(=O)N2)cc1 (stereo unspecified)	0	3	0	10	nt	nt
C/C(=N/NC(=O)c1ccc(O)c(O)c1)c1ccc(C)cc1	-1	-9	0	7	nt	nt
COc1cccc(/C(C)=N/NC(=O)c2cc(-c3cccnc3)nc3ccccc23)c1	-1	10	0	7	nt	nt
N#CCSc1nc2cc(C(=O)N3CCN(c4ccccc4)CC3)ccc2c(=O)n1C1CCCCC1	11*	-4	0	-11	1	8
COc1ccccc1C1C(C(=O)OC2CCCCC2)=C(C)NC2=C1C(=O)CC(C)(C)C2 (stereo unspecified)	0	0	0	-8	nt	nt
COc1ccc(C2CC(=O)N3CN(Cc4ccccc4)CSC3=C2C#N)cc1 (stereo unspecified)	5.8*	6	0	8	-1	-12
